# Several values for one entry are separate records, joined by “and”; a condition that tells them apart may be missing. Equal entries are not always repeated. The whole screen tested about 6,400 compounds, of which about 610 (9.5%) were called active. Cut-off read from the data, not from the text of the source: active = activity change below about -70%; inconclusive = no clear call, values can overlap the other calls; inactive = above that. The full list was thinned out, with actives kept by preference. Where a structure was tested more than once in an assay, its records may differ in their call.
# Experiment: T. gondii ME49Luc in HeLa cells, luciferase assay, 72 h, no IFN-y (AID 1259421)
# Conditions: stronger effect = lower value, concentration not given here
row,SMILES,"activity change, negative = inhibition"
1,N#Cc1cc(-c2n[nH]c(-c3ccncc3)n2)ccn1,17.6% (inactive)
2,CC(C)(C)c1cnc(CSc2cnc(NC(=O)C3CCNCC3)s2)o1,-71.7% (active)
3,C[C@H](NC(=O)Cc1cc(F)cc(F)c1)C(=O)N[C@@H]1C(=O)N(C)c2ccccc2-c2ccccc21,-81.4% (active)
4,COC(=O)Nc1nc2ccc(SC(C)C)cc2[nH]1,-47% (inactive) and -32.6% (inactive)
5,CCc1c(Cl)c(O)c(Cl)c(O)c1C(=O)O[C@H]1[C@H](O)[C@H](OC)[C@H](OCC2=C/C=C/C[C@H](O)/C(C)=C\[C@H](CC)[C@H](O[C@@H]3OC(C)(C)[C@@H](OC(=O)C(C)C)[C@H](O)[C@H]3O)/C(C)=C\C(C)=C\C[C@H]([C@@H](C)O)OC2=O)O[C@@H]1C,16.6% (inactive)
6,COC(=O)c1cc(OC)c2c(c1-c1c(C(=O)OC)cc(OC)c3c1OCO3)OCO2,11.4% (inactive)
7,O=C(COc1ccc(C(=O)c2ccccc2)cc1)NC1CCN(Cc2ccccc2)CC1,-17.8% (inactive)
8,CC1(C)Oc2ccc(C#N)cc2[C@H](N2CCCC2=O)[C@H]1O (racemic),17% (inactive)
9,O=C(Nc1cccc2c(=O)cc(-c3nn[nH]n3)oc12)c1ccc(OCCCCc2ccccc2)cc1,3.35% (inactive) and 13.6% (inactive)
10,OC[C@H]1O[C@@H](n2cnc3c(NC4CCCC4)nc(Cl)nc32)[C@H](O)[C@@H]1O,3.31% (inactive)
11,Nc1c(Br)cc(Br)cc1CNC1CCC(O)CC1 (stereo not drawn),2.89% (inactive) and 3.02% (inactive)
12,COc1ccc(CCNCC(O)COc2cccc(C)c2)cc1OC (stereo not drawn),9.54% (inactive)
13,CC1=C(/C=C/C(C)=C/C=C/C(C)=C/C=O)C(C)(C)CCC1,16.4% (inactive)
14,Nc1nc(=O)n([C@H]2C[C@H](O)[C@@H](CO)O2)cc1F,-94.3% (active)
15,CC(C)c1c(O)ccc2c1CCC1C(C)(C)CCC[C@]21C (stereo partly drawn),25.1% (inactive)
16,O=C(CN1CCNCC1)NC1CCCCC1,-5.36% (inactive)
17,CC1(C)CC(=O)c2c(C(F)(F)F)nn(-c3ccc(C(N)=O)c(NC4CCC(OC(=O)CN)CC4)c3)c2C1 (stereo not drawn),-75.4% (active)
18,Oc1c(Cl)cc(Cl)cc1Sc1cc(Cl)cc(Cl)c1O,-82.5% (active) and -6.64% (inactive)
19,CNCCn1c(=O)c2cc(OC)c(OC)cc2c2cnc3cc4c(cc3c21)OCO4,-94.2% (active)
20,O=C(/C=C/c1ccccc1)NC(NC(=S)Nc1ccc(Cl)cc1)C(Cl)(Cl)Cl (stereo not drawn),-82.6% (active)
21,CC(=O)O[C@H]1Cc2ccccc2N(C(N)=O)c2ccccc21,8.82% (inactive)
22,CC12CCC3c4ccc(OC(=O)c5ccccc5)cc4CCC3C1CCC2O (stereo not drawn),-15.9% (inactive)
23,C[C@@]1(O)[C@H](O)[C@@H](CO)O[C@H]1n1cnc2c(NC3CCCC3)nc(Cl)nc21,14.8% (inactive)
24,CC(C)(C)c1ccc(C(=O)CCCN2CCC(OC(c3ccccc3)c3ccccc3)CC2)cc1,-87.2% (active)
25,COCC(=O)NC/C=C/c1ccc2ncnc(Nc3ccc(Oc4ccc(C)nc4)c(C)c3)c2c1,-85.5% (active)
26,O=C(O)Cc1ccc2c(c1)C(=O)c1ccccc1CO2,19.3% (inactive)

row,SMILES,"activity change, negative = inhibition"
1,CCC(=O)c1ccc(OCC(O)CN2CCN(c3ccccc3)CC2)cc1 (stereo not drawn),9.53% (inactive)
2,Oc1ccc(Nc2nc(-c3ccc(Cl)cc3)cs2)cc1,28.7% (inactive)
3,Cc1cc(OCCCS(C)(=O)=O)cc(C)c1-c1cccc(COc2ccc3c(c2)OC[C@H]3CC(=O)O)c1,15.8% (inactive)
4,CCCC(CCC)C(=O)OC1C[C@H]2CC[C@@H](C1)[N+]2(C)C (stereo partly drawn),9.62% (inactive)
5,CC(COc1ccccc1)NC(C)[C@H](O)c1ccc(O)cc1 (stereo partly drawn),7.25% (inactive) and 9.37% (inactive)
6,CNC(=O)c1ccc2cc([C@]3(O)CCn4cncc43)ccc2c1,9.56% (inactive)
7,CC(C)c1ccc2c(c1)CCC1[C@](C)(CN)CCC[C@]21C (stereo partly drawn),3.16% (inactive)
8,COc1cc(OC)c2c(OC)c(-c3ccc4c(c3)OCO4)c(=O)oc2c1,-77.7% (active)
9,CCNC(=O)/C=C/c1cccc(Br)c1,53.2% (inactive)
10,CN(C)C(=O)Nc1cccc(-c2ccc(N(C)C)cc2)c1,27.1% (inactive)
11,COc1ccc(CN2C(=O)C(=O)c3cc(OC(F)(F)F)ccc32)cc1,-31.8% (inactive)
12,CC(=O)C1(O)Cc2c(O)c3c(c(O)c2C(OC2CC(N)C(O)C(C)O2)C1)C(=O)c1c(O)cccc1C3=O (stereo not drawn),-82.5% (active)
13,COc1ccc2cc(-c3cc(-c4cc(Cl)cc(Cl)c4)nn3[C@@H](C)c3ccc(C(=O)NCCC(=O)O)cc3)ccc2c1,-64.1% (inactive)
14,Cn1ccc2cc(NC(=O)Nc3cccnc3)ccc21,22.9% (inactive) and -13.9% (inactive)
15,NS(=O)(=O)c1cc2c(cc1Cl)NC(CC1CCCC1)NS2(=O)=O (stereo not drawn),18.7% (inactive)
16,CN1C(C(=O)Nc2ccccn2)C(=O)c2ccccc2S1(=O)=O (stereo not drawn),35.3% (inactive) and 14.6% (inactive)
17,CC1(C)C2CC[C@]3(C)[C@H](C(=O)C=C4[C@@H]5C[C@@](C)(C(=O)O)CC[C@]5(C)CC[C@]43C)[C@@]2(C)CC[C@@H]1OC(=O)CCC(=O)O (stereo partly drawn),6.15% (inactive) and 3.75% (inactive)
18,CC(=O)CC(=O)O,-0.799% (inactive)
19,Cc1ccc(-c2csc(NC(=O)c3ccccc3)n2)c(C)c1,73.8% (inactive)
20,CCCCC(=O)OCC(=O)[C@]1(O)Cc2c(O)c3c(c(O)c2[C@@H](O[C@H]2C[C@H](NC(=O)C(F)(F)F)[C@H](O)[C@H](C)O2)C1)C(=O)c1c(OC)cccc1C3=O,-24.8% (inactive)
21,CCCCCCCCN=c1ccn(CCCCCCCCCCn2ccc(=NCCCCCCCC)cc2)cc1,-74.7% (active)
22,CC(C)C[C@H](NC(=O)[C@@H](COC(C)(C)C)NC(=O)[C@H](Cc1ccc(O)cc1)NC(=O)[C@H](CO)NC(=O)[C@H](Cc1c[nH]c2ccccc12)NC(=O)[C@H](Cc1cnc[nH]1)NC(=O)[C@@H]1CCC(=O)N1)C(=O)N[C@@H](CCCN=C(N)N)C(=O)N1CCC[C@H]1C(=O)NNC(N)=O,8.64% (inactive)
23,COc1cccc2c1C(=O)c1c(O)c3c(c(O)c1C2=O)C[C@@](O)(C(C)=O)C[C@@H]3OC1CC(N)C(O)C(C)O1 (stereo partly drawn),-89.8% (active)
24,Cc1nccn1CC1CCC2C(C1=O)c1ccccc1N2C (stereo not drawn),8.1% (inactive)
25,CCN(CC)CCNC(=O)c1ccc(NC(C)=O)cc1,6.42% (inactive) and 2.78% (inactive)
26,CNC(=O)CN1CCC(Oc2cc3c(Nc4cccc(Cl)c4F)ncnc3cc2OC)CC1,-53.4% (inactive)

row,SMILES,"activity change, negative = inhibition"
1,CC[C@@H](CO)Nc1nc(NCc2ccccc2)c2ncn(C(C)C)c2n1,-3.07% (inactive)
2,O=C(NCCCN1CCOCC1)c1ccc(Cl)cc1,10.9% (inactive)
3,NCCC(O)(P(=O)(O)O)P(=O)(O)O,-2.86% (inactive)
4,CC(C)C[C@@H](NC(=O)OCC1c2ccccc2-c2ccccc21)C(=O)O,145% (inactive) and 359% (inactive)
5,FC(F)OC(Cl)C(F)(F)F (stereo not drawn),4.04% (inactive)
6,CC1(C)O[C@@H]2CC3C4CCC5=CC(=O)C=C[C@]5(C)[C@@]4(F)[C@@H](O)C[C@]3(C)[C@]2(C(=O)CO)O1 (stereo partly drawn),-0.643% (inactive)
7,Cc1cc(C)c(Nc2ccnc(Nc3ccc(C#N)cc3)n2)c(C)c1,-44.9% (inactive)
8,COC(=O)Nc1ccc(-c2nc(N3CCOCC3)c3cnn(C4CCN(C(=O)OC)CC4)c3n2)cc1,21.2% (inactive)
9,CC(C)c1ccc2c(c1)CCC1C(C)(C(N)=O)CCCC21C (stereo not drawn),39.8% (inactive)
10,O=C(O)c1cc(-c2ccccc2)nc2ccccc12,42.2% (inactive) and 11.3% (inactive)
11,COc1ccc(NC(=O)c2ccc(C(=N)N(C)C)cc2)c(C(=O)Nc2ccc(Cl)cn2)c1,-0.285% (inactive)
12,CC1(O)C(O)C(CO)OC1n1ccc(N)nc1=O (stereo not drawn),27.1% (inactive)
13,CN1C[C@@H]2c3ccccc3Oc3ccc(Cl)cc3[C@H]2C1,14.2% (inactive)
14,CO[C@@H]1COCC[C@@H]1N[C@@H]1CC[C@@](C(=O)N2CCc3ncc(C(F)(F)F)cc3C2)(C(C)C)C1,3.98% (inactive)
15,CCCCCCCCCCCCCCCCCCOC[C@H](COP(=O)(O)OCC[N+](C)(C)C)OC,5.04% (inactive)
16,C=C1C[C@]23C[C@@]1(O)CC[C@H]2[C@@]12C=C[C@H](O)[C@](C)(C(=O)O1)[C@H]2[C@@H]3C(=O)O,1.78% (inactive)
17,CC(=O)NC(C(=O)O)C(C)(C)S[NH2+][O-] (stereo not drawn),16% (inactive)
18,CN(C)N(C)C(=O)[C@@]1(Cc2ccccc2)CCCN(C(=O)[C@@H](Cc2c[nH]c3ccccc23)NC(=O)C(C)(C)N)C1,17.2% (inactive)
19,COc1cc2ncnc(Nc3ccc(Cl)cc3F)c2cc1OC,-68.4% (inactive) and -67% (inactive)
20,Cn1[nH]c(=O)c(=O)[nH]c1=S,14.6% (inactive)
21,NC(Cc1ccc(F)cc1)C(=O)O (stereo not drawn),2.32% (inactive)
22,CC(C)c1cc(-c2n[nH]c(=O)n2-c2ccc3c(ccn3C)c2)c(O)cc1O,-82.8% (active)
23,COc1ccc(F)c(F)c1C(=O)c1cnc(NC2CCN(S(C)(=O)=O)CC2)nc1N,-87.7% (active)
24,CC(=O)O[C@@H]1CC2C(C)(C)C(=O)C=C[C@]2(C)C2CC[C@@]3(C)[C@H](c4ccoc4)OC(=O)[C@H]4O[C@]43[C@@]21C (stereo partly drawn),22.1% (inactive)
25,CN(C)N=Nc1ccc(C(=O)O)cc1,17.4% (inactive)
26,CCc1nc(C)ccc1O,-11.9% (inactive)

# — PubChem BioAssay AID1259421 (Broad Institute, 2018)
